Experimental data published in article PMC5540273 (PLoS ONE, 2017).

How the values were obtained:
Details in all cases: concentration: 1 μM, replicates: in singlicate; n = 1
MERTK = test system: MERTK
MET = test system: MET
MINK = test system: T1, MINK
T1 construct: gene MINK1

MKK7 = test system: MKK7
MKNK1 = test system: MKNK1
MKNK2 = test system: MKNK2
MLCK = test system: T2, MLCK
T2 construct: gene MYLK3

MLK1 = test system: T3, MLK1
T3 construct: gene MAP3K9

MLK2 = test system: MLK2
MLK3 = test system: MLK3
MRCKA = test system: MRCKA
MRCKB = test system: T4, MRCKB
T4 construct: gene CDC42BPB

MST1R = test system: MST1R
MST1 = test system: T5, MST1
T5 construct: gene STK4

MST2 = test system: T6, MST2
T6 construct: gene STK3

MST3 = test system: T7, MST3
T7 construct: gene STK24

MST4 = test system: MST4
MTOR = test system: MTOR
MUSK = test system: MUSK
MYLK2 = test system: MYLK2
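Also: KINOMEscan kinase panel screen.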

SMILES	%Inh (MERTK) [%]	%Inh (MET) [%]	%Inh (MINK) [%]	%Inh (MKK7) [%]	%Inh (MKNK1) [%]	%Inh (MKNK2) [%]	%Inh (MLCK) [%]	%Inh (MLK1) [%]	%Inh (MLK2) [%]	%Inh (MLK3) [%]	%Inh (MRCKA) [%]	%Inh (MRCKB) [%]	%Inh (MST1R) [%]	%Inh (MST1) [%]	%Inh (MST2) [%]	%Inh (MST3) [%]	%Inh (MST4) [%]	%Inh (MTOR) [%]	%Inh (MUSK) [%]	%Inh (MYLK2) [%]
Nc1nc(-c2ccc3c(N)n[nH]c3c2)cc(N2CCCCC2)n1 [GSK2228768]	0	0	0	0	0	23	0	0	0	0	0	0	11	0	0	0	0	0	3	0
CNc1nccc(-c2c(-c3ccc(F)cc3)ncn2CCCN2CCOCC2)n1 [SB-222516]	19	3	15	0	3	0	1	33	10	0	8	0	0	0	14	14	0	11	0	0
CCc1nc(-c2cccc(N(C)S(=O)(=O)c3ccccc3)c2)c(-c2ccnc(Nc3ccc(N4CCN(C(C)=O)CC4)nc3)n2)s1 [GSK1645895]	11	0	18	0	0	6	0	0	0	0	0	0	40	3	16	15	0	2	1	0
CCCc1ccc(S(=O)(=O)NC2CCN(c3ccnc(Nc4ccc(OC)cc4)n3)C2)cc1 (centres unmarked) [GSK1379737]	16	0	0	0	0	6	11	0	0	4	10	0	39	65	0	0	0	28	9	0
Cc1ccc(O)cc1Nc1cc(C(F)(F)F)nc2ccc(-c3ccncc3)cc12 [GW630823]	21	6	0	0	0	0	12	4	2	0	0	0	19	0	44	18	0	0	0	4
Oc1ccc2ncnc(Nc3ccc(OCc4ccccc4)cc3)c2c1 [GI262866]	34	5	0	0	0	15	0	0	24	0	12	0	13	59	0	0	0	11	17	0
Nc1nc(-c2ccc3c(N)n[nH]c3c2)cc(N2CCC[C@@H](C(=O)Nc3ccccc3)C2)n1.O=C(O)C(F)(F)F.O=C(O)C(F)(F)F [GSK2288359]	0	0	0	0	11	1	0	0	0	0	2	0	14	0	30	0	0	15	4	5
Nc1nccc2scc(-c3ccc4c(c3)CCN4C(=O)Cc3cc(F)ccc3F)c12 [GSK2587663]	0	0	18	0	0	4	4	0	0	15	15	0	35	8	3	15	0	4	10	0
CN1c2ccc(-c3ccc(C(=O)NCCO)cc3)cc2-c2[nH]ncc2S1(=O)=O	0	2	46	0	0	0	0	29	27	18	0	5	0	5	35	10	0	23	0	0
CCn1c(-c2ccncc2)nc2cnccc21 [SB-735216]	0	1	19	5	5	33	0	8	0	0	23	0	27	0	0	0	13	0	5	15
